HT1080NT lethal – qHTS for induction of synthetic lethality in tumor cells producing 2HG: qHTS for the HT-1080-NT fibrosarcoma cell line | HT-1080-NT fibrosarcoma viability, CellTiter-Glo ATP luminescence, 48 h | actives 1.6% (n = 360,000) | AID 686970, 2013 | Potency, µM (doses to about 46.1 µM), without a hit: top-dose activity, negative = less viability, hits mostly cytotoxic;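 note: NT is the 2HG producing partner of a matched IDH1 knockdown line; potency is the fitted concentration of half-maximal effect; 0% = DMSO-treated cells and -100% = media-only wells without cells; nearly all actives have a fitted effect of over 55% in size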
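HT-1080-NT; 750 cells/well; 5% FBS RPMI; 48 h compound, 37 degrees C; CellTiter-Glo luminescence; curve fitting and curve-class assignment.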
TDP1 cell CPT – qHTS for Inhibitors of human tyrosyl-DNA phosphodiesterase 1 (TDP1): qHTS in cells in presence of CPT | actives 12% (n = 420,000) | AID 686979, 2013 | Potency, µM (top dose mostly 46.2 µM), inactives show at the top dose activity change, negative = growth inhibition, most hits filed as inhibitors | chicken DT40 Tdp1-/-;hTDP1 cells + 20 nM CPT, ATP luminescence, 48 h; note: potency is the fitted concentration of half-maximal effect; nearly all actives have a fitted effect of over 55% in size
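Chicken DT40 Tdp1-/- cells stably complemented with human TDP1 were seeded at 400 cells/well in medium containing 20 nM camptothecin, exposed to pin-transferred compounds, and grown at 37 °C for at least 48 hr. Viability was read as ATP luminescence.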
DT40 TDP1 no CPT – qHTS for Inhibitors of human tyrosyl-DNA phosphodiesterase 1 (TDP1): qHTS in cells in absence of CPT. Potency, µM (highest dose often 46.2 µM), inactives show at the highest dose activity change, negative = growth inhibition, actives largely listed as inhibitors. DT40 Tdp1-/- hTDP1 cells, no CPT, ATP luminescence, 48 h. actives 15% (n = 420,000); note: potency is the fitted concentration of half-maximal effect; nearly all actives have a fitted effect of over 55% in size
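DT40 Tdp1-/-;hTDP1 cells, no CPT (DMSO vehicle only), 400 cells/well; compounds pin-transferred; ≥48 hr, 37 °C; CellTiter-Glo 30 min RT dark, luminescence read.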
HT1080 IDH1KD tx – qHTS for induction of synthetic lethality in tumor cells producing 2HG: qHTS for the HT-1080-IDH1KD cell line | Potency, µM (doses to about 46.1 µM), for inactives: at the highest dose activity, negative = toxicity, actives largely listed as cytotoxic | HT-1080 IDH1 knockdown viability, ATP luminescence, 48 h | actives 2% (n = 360,000) | AID 686971, 2013;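 note: potency is the fitted concentration of half-maximal effect; 0% = DMSO wells and -100% = cell-free medium wells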
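Knockdown cells (IDH1KD HT-1080) received compounds 2 h after plating at 750 cells/well and were kept 48 h at 37 °C in 5% FBS RPMI. A CellTiter-Glo luminescence read gave % activity for curve fitting.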
IL-1B inflam inh – qHTS for Inhibitors of Inflammasome Signaling: IL-1-beta AlphaLISA Primary Screen; THP-1 LPS/ATP IL-1B secretion, AlphaLISA, 16 h; stronger effect = lower value; activity change, % at 57.5 µM; AID 743279, 2014; actives 4.7% (n = 360,000); in the data active = activity change below about -50%; inconclusive = mostly about -30% to -49%
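Secreted IL-1B measured by AlphaLISA bead assay after 16 h compound exposure of THP-1 cells; compounds (final up to 57.5 uM) added 1 h before LPS (250 ng/mL) and ATP (1.25 mM) stimulation; lower signal means less secretion.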
Starred values were filed as active, the others as inactive; ? = inconclusive; / = no result shown. This is a sample that favours compounds with a hit; in the whole collection about 19% have one here. Unless noted, calls come from the whole dose curve; as a rule, active = well fitted curve in the direction sought with a large enough effect; inconclusive = small, poorly fitted or top-dose-only effect, or another doubt; inactive = no such curve, though single readings can be large; an effect the other way counts as inactive or inconclusive. Unless noted, % is set by controls: 0 for no effect and ±100 for the full control effect.

SMILES | HT1080NT lethal | TDP1 cell CPT | DT40 TDP1 no CPT | HT1080 IDH1KD tx | IL-1B inflam inh
COc1ccc(NC(=O)c2nc(S(C)(=O)=O)ncc2N(Cc2ccc(C)cc2)Cc2ccco2)cc1Cl | / | ? | 18µM* | / | /
COCCNC(=S)N(CCc1c(C)[nH]c2ccccc12)Cc1cccnc1 | 0% | -16% | ? | -12% | 9
CNC(=O)c1ccc(Nc2nnc(-c3ccc(C)c(S(=O)(=O)N4CCCCC4)c3)c3ccccc23)cc1 | / | 1% | -3% | / | /
O=C(CN1CCN(Cc2ccccc2)CC1)N1CCCCCC1 | 16% | 9% | -1% | 16% | 24
COc1ccc(CCN2C(=O)CSC2=Nc2ccc(C)cc2C)cc1OC | -17% | 23µM* | 23µM* | -15% | 15
CC1CC(C)CN(S(=O)(=O)c2ccc(NC(=O)CN3CCCCCC3)cc2)C1 (stereo unspecified) | -2% | 16µM* | 21µM* | -1% | -53*
Fc1c(F)c(F)c(CSc2nc3ccccc3[nH]2)c(F)c1F | 0% | -18% | -13% | -2% | -22
CC1=Nc2cc(C(=O)NC3CCCC3)ccc2Sc2ccc(C)cc21 | / | 1.2µM* | 0.92µM* | / | /
CCCCCn1c(NCc2ccc(OC)cc2)nc2ccccc21 | / | 16µM* | 23µM* | / | /
Cc1ccc(CN2CCN(C(=O)c3ccco3)CC2)cc1 | 3% | -10% | -26% | 4% | 7
COc1ccc(C2=NS(=O)(=O)N(C)C(C(=O)NC3CCCCC3)=C2)cc1OC | 2% | 9.2µM* | 18µM* | 8% | 2
N#Cc1ccc(-c2ccc(OCC(O)CN3CCCCC3)cc2)cc1 (stereo unspecified) | -4% | 23µM* | ? | ? | ?
COc1ccccc1C(=O)NCC(=O)N(C)Cc1nc2ccccc2c(=O)[nH]1 | 5% | -17% | -1% | 3% | 7
O=C(CSc1nc2ccccc2c(=O)n1-c1ccc(F)cc1F)Nc1ccc2c(c1)CCC2 | -11% | ? | ? | -11% | 18
Cc1nc2ccccn2c1C(=O)NC1CCCc2ccccc21 (stereo unspecified) | -2% | 7.3µM* | 7.3µM* | -8% | 55
Cc1ccc2nc(C(C)(C)C)c(Cc3ccsc3)n2c1 | ? | ? | 18µM* | ? | 19
CCC[n+]1c(C)sc2c3c(ccc21)CCCC3 | ? | 1.8µM* | 2.3µM* | ? | -97*
CC(C)CC(=O)N1CCN(S(C)(=O)=O)CC1 | 1% | 10% | 0% | 1% | 25
CCc1ccc(/C=N/NC(=O)c2c[nH]c3ccccc23)s1 | -5% | 21µM* | -20% | -8% | ?
COc1ccc(C(=O)CC(=O)c2ccc(F)cc2)cc1 | 5% | -22% | ? | -1% | -53*
CCC1(C)SC(N)=NN1C(C)=O (stereo unspecified) | 16% | 6% | 18% | 12% | 0
CC(=O)Nc1ccc(Nc2cc(C)nc3c(-c4ccccc4)c(C)nn23)cc1 | -8% | ? | ? | -22% | -10
Cc1ccc(Cl)cc1NC(=O)Cn1c(=O)oc2cc(S(=O)(=O)N3CCCC3)ccc21 | / | 23µM* | 9.2µM* | / | /
COc1ccc2cc(-c3cc(C(=O)O)c4ccccc4n3)ccc2c1 | ? | ? | ? | ? | 28
O=C(Nc1ccc(N2CCOCC2)c2nonc12)C1CCCC1 | 5% | 18µM* | 26µM* | 1% | -21
SMILES | HT1080NT lethal | TDP1 cell CPT | DT40 TDP1 no CPT | HT1080 IDH1KD tx | IL-1B inflam inh
CC1CN(S(=O)(=O)c2cccc(C(=O)NCc3ccccn3)c2)CC(C)O1 (stereo unspecified) | 13% | -6% | 20% | 11% | 3
COC(=O)[C@@]12C[C@@H](CC(=O)N3CCOCC3)C(=O)N(Cc3ccco3)C1=CCC(C)(C)C2 | 7% | -5% | -2% | -3% | -12
COc1ccc(Cn2c(=O)[nH]c3cc(C(=O)NCCc4ccc(S(N)(=O)=O)cc4)ccc3c2=O)cc1 | 2% | -12% | -9% | -1% | 27
Cc1ccc(S(=O)(=O)C(CNC(=O)COc2ccc(Cl)cc2)c2ccco2)cc1 (stereo unspecified) | / | 23µM* | ? | / | /
C=CC[C@@H](Cc1ccc(F)cc1)C(=O)OC[C@H]1CCCN1C(=O)[C@H](CC=C)CC(=O)N[C@H](CO)Cc1ccccc1 | -22% | 21µM* | ? | -15% | -3
CCn1c(=S)sc2c(=O)n(CC(=O)Nc3ccccc3OC)c(C)nc21 | 18% | ? | ? | 15% | 4
CS(=O)(=O)c1ncc(N(Cc2ccco2)Cc2cccs2)c(C(=O)Nc2ccccc2F)n1 | / | ? | 21µM* | / | /
O=[N+]([O-])c1ccc2nc(-c3ccccc3)[nH]c2c1 | -19% | ? | ? | -22% | -69*
COc1ccc(-n2c(=S)[nH]c3cc(C(=O)Nc4ccc(F)cc4)ccc3c2=O)c(OC)c1 | -12% | 16µM* | ? | -25% | ?
CCOC(=O)N1CCN(c2nc3ccc(C(=O)c4ccccc4)cc3n3cnnc23)CC1 | -5% | ? | ? | -2% | -11
CCOC(=O)c1ccc(N(CC2CO2)S(=O)(=O)c2ccc(C)cc2)cc1 (stereo unspecified) | -1% | 13µM* | 16µM* | -1% | ?
O=C1c2oc3ccccc3c(=O)c2C(c2cccs2)N1CCCN1CCOCC1 (stereo unspecified) | 6% | 18µM* | -27% | 11% | 6
COc1ccc(C(C(=O)NCc2ccccc2)N(Cc2ccco2)C(=O)c2cnccn2)cc1 (stereo unspecified) | 4% | ? | ? | -1% | 0
CCOc1ccccc1N(CC(=O)NC1CCCCC1)S(=O)(=O)c1ccc(C)cc1 | -8% | ? | 21µM* | -11% | -23
CCOc1cccc2cc(C(=O)N3CC(C)OC(C)C3)c(=O)oc12 (stereo unspecified) | -1% | 6% | -16% | 4% | -4
CCOC(=O)C1(C)CCCCCN1C(=O)/C=C/c1ccccc1 (stereo unspecified) | 23% | 16µM* | 16µM* | 19% | 21
Cc1c(-c2ccccc2)c(P(=O)(N2CCOCC2)N2CCOCC2)c2ccccn12 | 1% | 26µM* | ? | 17% | 3

Screening data from PubChem BioAssay.
